DNA Pol III inh: qHTS Assay for Inhibitors of DNA Polymerase III Holoenzyme System; reconstituted DNA polymerase III holoenzyme replication, biochemical; Potency, µM (highest dose often 57.1 µM), without a hit: at the highest dose activity change, negative = inhibition; 71,000 tested, 0.25% active; AID 603, 2007
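Reconstituted *E. coli* holoenzyme (0.35 nM Pol III, 1 nM beta, 154 nM SSB, 2 nM primase) was preincubated with compound for 15 min at RT. Synthesis on 1.4 nM ssM13Gori ran 35 min, then was stopped with PicoGreen/EDTA and read as dsDNA fluorescence.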
Bst PK mod: Pyruvate Kinase. purified pyruvate kinase, luminescence ATP production; ribose 5-phosphate activator present at AC10. Potency, µM. 51,000 tested, 1.2% active; in the data active = potency below about 11 µM; inconclusive = mostly about 12 µM to 25 µM;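 the screen sought inhibitors and activators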;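 also: scaled between full activation by ribose 5 phosphate and full inhibition by luteolin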
Luciferase inh: qHTS Assay for Inhibitors of Firefly Luciferase; Luciferin 4-monooxygenase (Photinus pyralis), P08659; purified firefly luciferase, luminescence, 8 min; Potency, µM (series often up to 57.1 µM), without a hit: top-dose activity change, negative = inhibition, hits mostly inhibitors; 72,000 tested, 2.2% active; AID 411, 2009; also: nearly all actives have a fitted effect of over 40% in size
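qHTS concentration-response profiling: light output of P. pyralis luciferase with luciferin and 10 uM ATP, imidazole buffer pH 7.2. Read by luminescence after 8-min room-temperature incubation.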
ERK AVP block: qHTS Assay for Inhibitors of the ERK Signaling Pathway using a Homogeneous Screening Assay; HEK293-V1b, vasopressin-stimulated pERK AlphaScreen; 72,000 tested, 0.99% active; Potency, µM (top dose mostly 57.5 µM), for the others: at the highest dose activity, negative = inhibition, hits mostly inhibitors; also: nearly all actives have a fitted effect of over 55% in size
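HEK293 cells stably expressing V1b receptor, seeded overnight in 1% FBS, were treated with compounds for 30 min at 37C, then stimulated 5 min with 25 nM vasopressin; phospho-ERK read by AlphaScreen SureFire after lysis.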
Tau fil binding: qHTS Assay for Tau Filament Binding; recombinant tau filaments, thioflavin S fluorescence, 15 h; filaments grown with octadecylsulfate alongside compound; 71,000 tested, 2% active; Microtubule-associated protein tau (Homo sapiens), P10636; Potency, µM (top dose mostly 57.1 µM), without a hit: at the highest dose activity change, negative = inhibition; AID 596, 2007;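 also: actives lower thioflavin S fluorescence by blocking filaments or displacing dye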
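His-tagged recombinant human tau (exons 2, 3, 10; 1 uM final) fibrillized with 30 uM sodium octadecylsulfate, 15 h at 37 C, in pH 7.4 HEPES buffer with 10 uM thioflavine S and 5 mM DTT. Reduced ThS fluorescence (450/510 nm) marks activity.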
15-hLO inh: qHTS Assay for Inhibitors of 15-hLO (15-human lipoxygenase); Polyunsaturated fatty acid lipoxygenase ALOX15 (Homo sapiens), P16050; purified 15hLO-1, xylenol orange hydroperoxide absorbance; Potency, µM (top dose mostly 57.1 µM), inactives show at the highest dose activity change, negative = inhibition, usual class: inhibitors; 74,000 tested, 1.4% active; also: nearly all actives have a fitted effect of over 55% in size
Target sequence (P16050 whole entry, looked up): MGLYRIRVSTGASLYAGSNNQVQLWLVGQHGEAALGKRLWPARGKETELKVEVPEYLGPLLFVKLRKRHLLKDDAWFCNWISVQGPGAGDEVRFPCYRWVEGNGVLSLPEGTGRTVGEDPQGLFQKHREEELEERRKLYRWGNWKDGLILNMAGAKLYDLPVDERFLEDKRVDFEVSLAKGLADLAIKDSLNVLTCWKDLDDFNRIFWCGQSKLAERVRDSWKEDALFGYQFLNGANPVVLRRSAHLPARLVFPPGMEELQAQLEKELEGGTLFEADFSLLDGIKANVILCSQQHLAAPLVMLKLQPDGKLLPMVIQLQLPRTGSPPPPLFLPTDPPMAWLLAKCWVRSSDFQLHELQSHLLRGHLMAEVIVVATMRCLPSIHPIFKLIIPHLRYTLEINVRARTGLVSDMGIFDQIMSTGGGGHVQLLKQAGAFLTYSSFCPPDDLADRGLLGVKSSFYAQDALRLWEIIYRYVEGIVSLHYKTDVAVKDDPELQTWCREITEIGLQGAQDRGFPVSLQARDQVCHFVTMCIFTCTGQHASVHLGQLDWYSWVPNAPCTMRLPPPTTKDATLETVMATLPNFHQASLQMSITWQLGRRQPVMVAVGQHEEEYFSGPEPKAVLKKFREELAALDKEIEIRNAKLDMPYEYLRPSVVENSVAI
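40 nM 15hLO-1 + cpd, 15 min RT; start w/ 50 uM AA (final), 6 min RT; stop/detect w/ 200 uM XO + 300 uM Fe(II) in 50 mM H2SO4, 30 min; A573/A405. Buffer 25 mM Hepes pH 7.5, 0.01% Triton X-100. No-enzyme wells as negative control.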
An asterisk follows results filed as active; i = inactive; ? = inconclusive; · = no result shown; ! = not confirmed by another sample; [ ] = dose if it differs, or a comment. Rows were chosen to be rich in hits. Some 6% of all compounds tested hit in one or more screens of this group. Unless noted, calls follow the shape of the dose curve; as a rule, active = well fitted curve in the direction sought with a large enough effect; inconclusive = small, poorly fitted or top-dose-only effect, or another doubt; inactive = no such curve, though single readings can be large; an effect the other way counts as inactive or inconclusive. Unless noted, % is scaled to controls: 0 for no effect and ±100 for the full control effect; potency is read from the fitted curve at half-maximal effect.

SMILES | DNA Pol III inh | Bst PK mod | Luciferase inh | ERK AVP block | Tau fil binding | 15-hLO inh
O[C@@H](c1cc(C(F)(F)F)nc2c(Cl)cc(Cl)cc12)[C@@H]1CCCCN1 | -3%[11.4 µM] | · | 2%[11.4 µM] | -17%[11.5 µM] | -16%[11.4 µM] | -3%[11.4 µM]
O=C(Nc1ccc(N2CCOCC2)c(Cl)c1)c1ccco1 | -8% | i | 13µM* | -1% | 9% | 7%
COc1cc(CNc2nc3ccccc3[nH]2)cc(OC)c1OC | 6% | >57 | 2% | -17% | -6% | 12%
CCCn1c(-c2ccc(F)cc2)nc2c(NCCCN3CCCCC3C)nc(C)nc21 (configuration not stated) | -6% | · | · | -7% | 33% | -11%
CC(=O)c1ccc(N2CCN(C(=O)COc3ccc(F)cc3)CC2)c(F)c1 | -1% | · | 3% | -25% | 8% | -1%
C=C1CC[C@@H]2O[C@]2(C)CC[C@@H]2[C@H]1CC2(C)C | 0% | · | 1%[11.4 µM] | · | -19% | ·
CCCCCCC(=O)Cc1cc(OC)c(OC)cc1/C=C(/C(C)=O)C(=O)OC | · | · | · | 2%[11.5 µM] | · | 3%[11.4 µM]
COc1cccc(Cn2c(=O)c(-c3ccc(Cl)cc3)nc3cnc(OC)nc32)c1 | -10% | · | 0%[11.4 µM] | -19% | 13µM* | 0%
COc1ccccc1-c1noc(-c2cc(OC)c(OC)c(OC)c2)n1 | 1% | >57 | -2% | -11% | 19% | -5%
CC[C@@H](c1ccccc1)n1c(=O)n2n(c1=O)[C@H]1[C@H](O)[C@H]3O[C@@H]3/C(=N/OCC(C)C)[C@@H]1CC2 | · | · | 1%[11.4 µM] | -19%[11.5 µM] | · | 7%[11.4 µM]
O=C(Nc1ccc(Br)c(Cl)c1)c1ccco1 | -2% | · | -14% | -15% | -8% | ?
CC(C)c1ccc(NC(=O)C2CC(=O)N=C(N)S2)cc1 (configuration not stated) | -2% | >57 | -1% | 1% | -10% | 25µM*
O=C1CC(=O)N(Cc2cccs2)C(=O)N1 | -10% | >57 | 2% | 26% | 2% | 3%
CCOc1ccc(-c2nc(C#N)c(N3CCOCC3)o2)cc1 | 0% | · | -2% | ? | 16% | -6%
CC1(C)CC(=O)C2=C(C1)OC(N)=C(C#N)C2C1CC=CCC1 (configuration not stated) | -2% | >57 | 2% | -17% | -11% | 32µM*
COc1cccc(-c2cc(NCc3ccccc3)ncn2)c1 | 1% | · | -5%[2.29 µM] | 5µM* | 10% | 5%
CCCCNC(=O)CS(=O)Cc1nc(-c2ccc(C)cc2)oc1C (configuration not stated) | -1% | · | 0% | -5% | 11% | 6%
Cc1nn(-c2ccccc2)c(C)c1C(=O)Nc1nnc(-c2ccco2)o1 | -5% | >57 | 2% | -11% | -3% | 16%
CCOC(=O)c1sc2nc(N3CCOCC3)c3c(c2c1N)CC(C)(C)N(C)C3 | -6% | · | 1% | 0% | 13µM* | -10%
CCNc1nc(NCC)n2c(SCc3ccc(F)cc3)nnc2n1 | 1% | · | 1% | -14% | -3% | 4%
O=C(Nc1cccnc1)c1cnn2cccnc12 | -1% | >57 | 0% | -15% | -1% | 2%
COc1ccc(-c2nc(-c3ccc(Br)cc3)no2)c(OC)c1 | 0% | 6.3* | 2.5µM* | -11% | 350% | -7%
COc1ccc(C2SCCN2S(=O)(=O)c2ccc(F)cc2)cc1OC (configuration not stated) | 2% | >57 | 3% | 13µM* | -9% | -20%
CCCC(=O)N1CCN(c2ccc(NC(=O)c3ccccc3)cc2)CC1 | -8% | >57 | 1% | 0% | -27% | -10%
NC(=O)c1ncn([C@@H]2O[C@@H](CO)[C@@H](O)[C@H]2O)n1 | -5% | · | -1% | · | -6% | ·
SMILES | DNA Pol III inh | Bst PK mod | Luciferase inh | ERK AVP block | Tau fil binding | 15-hLO inh
Cc1ccc(NC(=O)NC2=N/C(=C(/C#N)C(=O)N3CCCC3)c3ccccc32)cc1 | 0% | ? | -3% | 6% | 5µM* | 3%
CCOC(=O)c1c(N)sc(C(=O)Nc2ccc3c(c2)OCO3)c1C | -2% | 1* | 0.79µM* | -28% | -18% | 0%
O=C(Nc1ccc(N2CCN(C(=O)c3ccco3)CC2)c(Cl)c1)c1cc2ccccc2o1 | -5% | >57 | -3% | 7.9µM* | 407% | -16%
CC(O)CCCCCCC/C=C/C=C/C(N)=O (configuration not stated) | · | · | · | 8%[11.5 µM] | · | 7%[11.4 µM]
Cc1nnc(SCc2cnc(-c3ccc(C(C)C)cc3)s2)n1C | -4% | 0.56* | 0.5µM* | 28% | 10% | 16%
COc1cccc2c1CCC1=CC(=O)CC[C@@]12C | · | · | · | -1% | · | 5%
CCOC(=O)c1sc(-c2ccc(OC)cc2)cc1N | -1% | i | 13µM* | 2% | 4% | -7%
CC(Oc1ccc(Br)cc1)C(=O)NCc1cccnc1 (configuration not stated) | · | · | · | · | · | -10%
O=C(Nc1ccc2c(c1)OCCO2)C1CCCN1S(=O)(=O)c1ccc(Cl)cc1 (configuration not stated) | -2% | 11* | 4% | -24% | -1% | 2%
Cc1noc(C)c1COC(=O)CCN1c2ccccc2Sc2ccccc21 | 0% | · | -2% | 11% | 20µM* | -14%
NC(=NCCCCCCN=C(N)/N=C(\N)Nc1ccc(Cl)cc1)/N=C(\N)Nc1ccc(Cl)cc1 | -5% | · | 2%[25.5 µM] | ? | 6.3µM*! | ?
c1ccsc1 | -2% | · | · | 1% | -8% | 1%
Nc1ccc(N=Nc2ccccc2)c(N)n1 | -6% | · | ? | ? | 13µM* | ?
Cc1cc(C)n(-c2ccc(C(=O)OCC(=O)NCc3ccco3)cc2)n1 | -6% | >57 | 0% | 8% | 8% | -11%
COC(=O)C1=C(C)N=c2s/c(=C/c3cccs3)c(=O)n2C1c1cccs1 (configuration not stated) | 1% | >57 | 0% | 0% | 1µM* | 5%
C=CCn1c(-c2ccc(OC)c(OC)c2)cs/c1=N\c1ccccn1 | 20% | 6.9* | 1% | ? | -10% | -14%
CCOC(=O)C1CCCN(Cc2cc(OC)c(O)c(OC)c2)C1 (configuration not stated) | · | · | · | · | · | 1%
O=S1(=O)N=C(N2CCOCC2)c2ccccc21 | 2% | >57 | -1% | 5% | 0% | 4%
CCOC(=O)c1sc(=S)n(-c2cc(OC)ccc2OC)c1N | -7% | >57 | -2% | 5% | 0% | 13µM*
COc1ccc(/C=N/NC(=O)c2cc(-c3ccc(Cl)cc3)n[nH]2)cc1OC | · | · | · | · | · | -4%
COc1ccc(CCCc2nnc(SCC(=O)Nc3ncc(C)s3)o2)cc1 | -3% | i | 16µM* | 27% | -17% | -9%
O=S1(=O)N=C(Nc2ccc(N3CCOCC3)cc2)c2ccccc21 | 3% | · | 13µM* | -13% | -13% | -9%
CCN(CC)c1ccc(-c2nc3cnccc3n2C)cc1 | -11% | i | 10µM* | 4% | 14% | 15%
O=C(Nc1cccnc1)c1cc2c(ccc3ccccc32)o1 | -23% | · | 4µM* | -9% | i | ?
O=C(NCc1cccnc1)c1ccc(COc2ccc3c(c2)CCC3)o1 | 6% | >57 | -1% | 25µM* | 0% | -3%
CCOC(=O)c1sc2nc(-c3ccco3)c3c(c2c1N)CC(C)(C)OC3 | -9% | >57 | -18% | 10% | 13µM* | 16µM*
